Experimental data as given in PubChem BioAssay.

Assay: JC-1 mitochondrial signal, unstimulated myeloma cells – cell-based, JC-1 fluorescence, RPMI8226, 24 h, 100 nL compound, profiling panel (AID 1169); further: test concentration not given here
Settings: JC-1 mitochondrial potential fluorescence, higher = more signal

Structure (SMILES)	z-score
Cc1ccc(N2C(=O)c3ccccc3[C@@H](C(=O)NC3CC3)[C@@H]2c2ccc(CO)cc2)nc1	0.755
CCCCC(CC)C(O)C1C=CC2C(=O)N(Cc3ccccc3)C(=O)C2N1n1cnnc1 (stereo unspecified)	0.447
C[C@H]1NC(=O)[C@@]23C(=O)N[C@@H](Cc4ccccc4)C2[C@H](C)[C@@]2(C)O[C@H]2C3/C=C/C/C=C\CNC(=O)[C@@H]2CCCN2C1=O (stereo partly specified)	0.263
CC(=O)n1cc(C(O)C2C=CC3C(=O)N(c4ccccc4)C(=O)C3N2Nc2ccc([N+](=O)[O-])cc2)c2ccccc21 (stereo unspecified)	-0.412
C[C@@]1([C@@H](NC(=O)c2ccc(-c3ccccc3)cc2)c2ccc(Cl)cc2)C[C@H]1C1CCCCC1	-0.902
C=CCNC(=O)[C@@H]1[C@H]2C(=O)O[C@H](c3ccccc3)[C@H](c3ccccc3)N2[C@H](c2ccc(O)cc2)[C@@]12C(=O)Nc1ccc(C#CCNC(N)=O)cc12	-0.994
C=C(/C(=C/C[C@H](OC(C)=O)c1ccccc1OCCO)c1cnc2ccccc2c1)C(C)C	0.251
COc1ccc(/C=C/C=O)cc1	-0.464
COCCOC(=O)N1C(=O)[C@@]2(c3cc(C#Cc4ccc(OC)cc4)ccc31)[C@H](c1ccc(OCCO)cc1)N1[C@H](c3ccccc3)[C@H](c3ccccc3)OC(=O)[C@H]1[C@@H]2C(=O)N1CCN(c2ncccn2)CC1	-0.351
COc1ccc(CCNC(=O)[C@@]2(Sc3ccc(C)cc3)CC(=O)N(C3Cc4ccccc4C3)[C@@H]2c2ccc(CO)cc2I)cc1	-0.597
COc1ccc([Si](C)(C)[C@@H]2[C@@H](CC(=O)N3CCC[C@H]3CO)O[C@]3(C(=O)N(c4ccccc4)c4ccccc43)[C@H]2C)cc1	-0.277
COc1ccc(C#Cc2ccc3c(c2)[C@]2(C(=O)N3)[C@H](C(=O)NC[C@H](O)c3ccccc3)[C@H]3C(=O)O[C@H](c4ccccc4)[C@H](c4ccccc4)N3[C@@H]2c2ccc(O)cc2)cc1	-1.11
CC(C)C[C@@H]1NC(=O)[C@@H]2C[C@H](C(=O)O)[C@H](c3cccc(OCCO)c3)N2C1=O	0.719
CC#CC(=O)Oc1ccccc1C=CC(=O)OCC	0.849
CO[C@H]1O[C@H](CO)[C@@H](OC(=O)Nc2ccccc2)[C@H](OC(=O)Nc2ccccc2)[C@@H]1OC(=O)Nc1ccccc1	-1.07
COCCOC(=O)N1C(=O)[C@@]2(c3ccccc31)[C@H](C(=O)N1CCc3cc(OC)c(OC)cc3C1)[C@H]1C(=O)O[C@H](c3ccccc3)[C@H](c3ccccc3)N1[C@@H]2c1ccc(OCCO)cc1	-0.618
O=C1N(Cc2ccccc2)c2ccccc2[C@@H]2OC(c3ccc(OCCCO)cc3)=N[C@]12CCS(=O)(=O)c1ccccc1	-0.669
C=C(CCCC)C(=O)CC[C@@H](OC(=O)c1ccccc1-c1ccccc1C(=O)O)c1ccc(OCCO)cc1	-0.659

Structure (SMILES)	z-score
NC(=O)N1C(=O)C2C(C1=O)C1C=C(c3ccc(CO)cc3)C2C(c2cccs2)N1Cc1cccc(OC(F)(F)F)c1 (stereo unspecified)	-0.85
COc1ccc([C@H]2OC[C@@H]3C[C@@H](Cc4ccccc4)C(=O)N32)cc1	0.183
NC(=O)NCC#Cc1ccc2c(c1)[C@]1(C(=O)N2)[C@H](c2ccccc2OCCO)N2[C@H](c3ccccc3)[C@H](c3ccccc3)OC(=O)[C@H]2[C@@H]1C(=O)Nc1nc2ccccc2s1	-0.885
COc1ccc(C(=O)Nc2ccc(CN3C(=O)[C@]4(O[C@H](CCO)[C@@H]([Si](C)(C)c5ccc(OC)cc5)[C@@H]4C)c4ccccc43)cc2)cc1	-1.06
C#C[C@H](O[Si](C#Cc1ccc(Oc2ccccc2)cc1)(C(C)C)C(C)C)c1ccccc1	-0.836
COc1ccc([Si](C)(C)[C@H]2[C@H](CCO)O[C@@]3(C(=O)N(Cc4ccc(N(C=O)c5ccccc5)cc4)c4ccccc43)[C@@H]2C)cc1	-1.03
CC(=O)NCCCC[C@@H]1NC(=O)[C@H]2C[C@@H](C(=O)NCCCCCCNC(=O)CS)[C@@H](c3ccc(O)cc3)N2C1=O	-0.0883
C=CCNC(=O)[C@H]1[C@@H]2C(=O)O[C@@H](c3ccccc3)[C@@H](c3ccccc3)N2[C@@H](c2ccccc2OCCO)[C@]12C(=O)Nc1ccc(C#CCCO)cc12	-0.953
O=C1O[C@@H](c2ccccc2)[C@@H](c2ccccc2)N2[C@@H](c3ccccc3OCCO)[C@]3(C(=O)Nc4ccc(C#CC5=CCCCC5)cc43)[C@@H](C(=O)N3CCCCCCC3)[C@H]12	-0.715
C=C[C@@H](COC(=O)OC(C)(C)C)N(Cc1ccc(OC)cc1)S(=O)(=O)c1ccc(Br)cc1	-0.525
C=C(/C(=C/C[C@H](OC(C)=O)c1ccc(CO)o1)c1cc(C(=O)OC)ccc1OC)C(C)C	0.104
COc1ccc(CCNC(=O)[C@@]2(Sc3ccc(C)cc3)CC(=O)N(C(C)C)[C@@H]2c2ccc(CO)cc2I)cc1	-0.686
COc1ccc(CCNC(=O)[C@@]2(C)c3ccccc3C(=O)N(C(C)C)[C@H]2c2ccc(CO)cc2)cc1	-0.0396
CC(C)N1C(=O)[C@@]2(Cc3ccccc31)c1ccccc1C(=O)N(Cc1ccccc1Cl)[C@H]2c1ccc(CO)cc1	0.115
C=CCOC(=O)[C@H]1[C@@H]2C(=O)O[C@@H](c3ccccc3)[C@@H](c3ccccc3)N2[C@@H](c2ccc(OCCOC(=O)[C@H]3C[C@H]4C(=O)N[C@@H](CCCCN(C)C)C(=O)N4[C@H]3c3ccc(O)cc3)cc2)[C@]12C(=O)Nc1ccc(I)cc12	0.742
CC(C)OC(=O)C=C1C[C@@H](c2ccccn2)O[C@@H](c2ccccn2)O1	0.65
COC(=O)[C@@]1(Cc2ccc(OC)cc2)[C@H]2c3cc(C(=O)N(C)C)n(CCc4ccccn4)c3C[C@H]2CN1C(=O)c1ccccc1	-0.772
COC(=O)[C@@]1(Cc2ccccc2)N=C(c2ccc(OCCCO)cc2)O[C@H]1c1ccccc1	-1.1
